Only some compounds are listed: those with a hit (about 5.3% of all), similar ones and a draw of the others.
Tau fibril ThT: blocks human tau fibril formation measured by thioflavin T. 270,000 tested, 2.1% active. P10636. Potency, µM (titrated, usually from 57.4 µM), actives largely listed as inhibitors. AID 1460. recombinant tau K18 P301L, heparin-induced fibrillization, ThT fluorescence; note: nearly all actives have a fitted effect of over 55% in size
Target sequence (P10636 561-689 P618L limits assumed): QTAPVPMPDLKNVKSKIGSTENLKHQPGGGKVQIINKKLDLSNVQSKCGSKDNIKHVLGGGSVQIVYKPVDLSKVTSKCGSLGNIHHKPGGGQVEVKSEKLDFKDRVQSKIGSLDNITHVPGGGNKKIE
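Using a mix of unlabeled (15 uM) and Alexa 594-labeled (0.24 uM) tau K18 P301L, heparin-triggered fibrillization over 6 hr at 37 C was scored by ThT fluorescence.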
JMJD2E inh: blocks human JMJD2E demethylase activity. Potency, µM (top dose mostly 57.1 µM), usual class: inhibitors. 230,000 tested, 1.6% active. JMJD2E catalytic domain, FDH-coupled NADH fluorescence (FDH is formaldehyde dehydrogenase). B2RXH2; active = well fitted inhibition curve with a large enough effect, not every such curve was filed as active; inconclusive = small, poorly fitted or top-dose-only effect, or another doubt; inactive = no such curve, though single readings can be large or run the other way; note: nearly all actives have a fitted effect of over 50% in size
Target sequence (B2RXH2 1-337 limits assumed): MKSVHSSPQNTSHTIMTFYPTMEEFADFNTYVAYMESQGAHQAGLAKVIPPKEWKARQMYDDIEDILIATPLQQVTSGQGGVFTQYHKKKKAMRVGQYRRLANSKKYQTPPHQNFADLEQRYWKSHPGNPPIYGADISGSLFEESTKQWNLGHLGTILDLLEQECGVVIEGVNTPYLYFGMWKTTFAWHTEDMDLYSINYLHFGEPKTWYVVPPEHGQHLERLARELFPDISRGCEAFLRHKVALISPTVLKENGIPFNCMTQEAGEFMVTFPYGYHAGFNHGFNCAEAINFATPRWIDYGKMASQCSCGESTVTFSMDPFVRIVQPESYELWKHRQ
Tau fibril FP: tau fibrillization inhibition (FP); P10636; K18 P301L tau heparin fibrillization, Alexa594 FP, 6 h; Potency, µM (series often up to 57.7 µM), usual class: inhibitors; 280,000 tested, 0.39% active; AID 1468; note: nearly all actives have a fitted effect of over 55% in size
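Compound effects on tau fibrillization are measured by Alexa 594 fluorescence polarization (ex 555, em 632 nm). K18 P301L tau is used at 15 uM with 0.24 uM labeled tracer, and 20 uM heparin induces aggregation over 6 hr at 37 C.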
Sfp PPTase inh: inhibitors of Bacillus subtilis Sfp phosphopantetheinyl transferase | Biochemical Sfp PPTase activity, qHTS | Potency, µM, hits mostly inhibitors | 310,000 tested, 3.5% active;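 note: the enzyme is Sfp with the accession as filed and its product quenches rhodamine fluorescence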
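Step 1, compound plus 15 nM Sfp-PPTase, 15 min, room temperature. Step 2, add rhodamine-CoA (5 uM) and BHQ-2-YbbR (12.5 uM). Step 3, read 525/598 nm fluorescence at 0 and 30 min.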
Tau fluor counter: counter-screen for tau fibril formation inhibitors. Potency, µM (doses to about 57.7 µM). 280,000 tested, 0.93% active. tau K18 P301L Alexa594 fluorescence, heparin fibrillization. AID 1463; note: nearly all actives have a fitted effect of over 55% in size
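Human tau K18 P301L (15 uM unlabeled, 0.24 uM Alexa 594-labeled) in 100 mM sodium acetate pH 7 with 20 uM heparin, 6 hr at 37 C. ThT 30 uM added, 1 hr ambient; Alexa 594 FP and total fluorescence read at 555/632 nm.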
FBPA coupling cs: coupling enzyme interference in Giardia aldolase counter-screen; coupling enzyme system counterscreen, AmpLite Red fluorescence; activity change, negative = inhibition, % at 58.2 µM, hits read low; 290,000 tested, 0.67% active; AID 2472; in the data active = activity change below about -30%
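Fluorescence at 525 nm excitation and 598 nm emission measured inhibition of the coupled detection system without aldolase. Compounds (at 57.5 uM final) were preincubated 10 min at room temperature with coupling enzyme reagent before a 20 min substrate/AmpLite Red step.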
Of the large screens only hits and unclear results are named; the others gave an inactive call. Unless noted, calls come from the whole dose curve; as a rule, active = well fitted curve in the direction sought with a large enough effect; inconclusive = small, poorly fitted or top-dose-only effect, or another doubt; inactive = no such curve, though single readings can be large; an effect the other way counts as inactive or inconclusive.

NCCNc1ccc([N+](=O)[O-])c2cccnc12	Tau fibril ThT inconclusive
O=c1[nH]c(O)c(N=Nc2ccc3c(c2)OCCO3)c(=O)[nH]1	Tau fibril ThT 5.62µM
O=C1NC(=O)C(=Cc2ccc(-c3cc(Cl)ccc3[N+](=O)[O-])o2)C(=O)N1	Tau fibril ThT 7.94µM
O=C1NC(=O)C(=Cc2ccsc2)C(=O)N1	Tau fibril ThT inconclusive, Tau fibril FP inconclusive, Sfp PPTase inh inconclusive
CC1CC2CCC(O2)C(C)C(=O)OC(C)CC2CCC(O2)C(C)C(=O)OC(C)CC2CCC(O2)C(C)C(=O)OC(C)CC2CCC(O2)C(C)C(=O)O1 (stereo not given)	none (no result: Tau fibril ThT, JMJD2E inh, Tau fibril FP, Tau fluor counter)
COCCOC(=O)C1=C(C)OC(N)=C(C(=O)OC)C12C(=O)Nc1ccccc12 (stereo not given)	Tau fibril ThT 39.8µM, Tau fibril FP inconclusive
O=C1NC(=O)C(=Cc2ccc(-c3ccccc3[N+](=O)[O-])o2)C(=O)N1	JMJD2E inh 20µM, Sfp PPTase inh 22.4µM (no result: Tau fibril ThT)
Clc1ccccc1CNc1nc2ccccc2n2cnnc12	JMJD2E inh inconclusive
CCOc1ccc(NC(=O)c2cc3c(C)nn(-c4ccccc4)c3s2)cc1	Tau fibril FP inconclusive, Tau fluor counter inconclusive (no result: JMJD2E inh, Sfp PPTase inh, FBPA coupling cs)
COC[C@H]([C@@H](O)[C@@H](O)C(=O)NCC[C@@H](C)c1nc(/C=C/C[C@H]2OC3(C[C@H](O)[C@H]2C)OC([C@@H](C[C@@H](O)[C@@H](C)[C@@H](O)[C@@H](C)/C=C(C)/C(C)=C/C=C/C(C)=C\C#N)OC)[C@@H](OP(=O)(O)O)C3(C)C)co1)N(C)C (stereo not given in full)	none (no result: JMJD2E inh)
O=c1[nH]sc2cc(F)ccc12	Tau fibril ThT 11.2µM, Tau fibril FP 28.2µM, Sfp PPTase inh 3.16µM
C[C@]12Cc3cn4c(nc3C=C1CCC1C2CC[C@@]2(C)[C@H]1CC[C@@]2(O)C#N)nc1ccccc14 (stereo not given in full)	none (no result: Sfp PPTase inh, FBPA coupling cs)
CC(=O)OC1CC(OC(C)=O)[C@]2(C)C(CC(OC(C)=O)[C@]3(C)C2CC[C@@]2(C)C(c4ccoc4)C[C@H]4O[C@]432)C1(C)C (stereo not given in full)	JMJD2E inh inconclusive
Oc1ccc2c3c1O[C@H]1c4oc5ccccc5c4C[C@@]4(O)C(C2)N(CC2CC2)CCC314 (stereo not given in full)	none (no result: Sfp PPTase inh, FBPA coupling cs)
COc1ccc(C2=NCC(=O)N(CC(=O)NCc3ccco3)c3sc4c(c32)CCCC4)cc1	Tau fibril ThT inconclusive
COc1ccc2c(c1)[C@@]13CCCCC1[C@@H](C2)N(C)CC3 (stereo not given in full)	none
O=c1[nH]c(=S)[nH]c(O)c1N=Nc1ccc2c(c1)OCO2	Tau fibril ThT 3.98µM
Cc1ccc(Cl)c(O)c1	none (no result: Tau fibril ThT, JMJD2E inh, Tau fibril FP, Tau fluor counter, FBPA coupling cs)
O=C(Cc1ccccc1)N1CCN(C2CCCC2)CC1	JMJD2E inh inconclusive, Sfp PPTase inh 89.1µM
Cc1nonc1OCCNc1ccc([N+](=O)[O-])c2cccnc12	Tau fibril ThT 7.08µM, Tau fluor counter inconclusive
CN1CCc2cc(O)c(O)cc2C1Cc1ccc(O)c(O)c1 (stereo not given)	Sfp PPTase inh inconclusive (no result: Tau fibril ThT, JMJD2E inh, Tau fibril FP, Tau fluor counter)
Cc1cccc(C2=NCC(=O)N(CC(=O)NCc3ccco3)c3sc4c(c32)CCCC4)c1	Tau fibril ThT inconclusive, Tau fibril FP inconclusive, Sfp PPTase inh 22.4µM
CC(C)c1ccc2c(c1O)CCC1C3=C(CC[C@]21C)C(=O)OC3 (stereo not given in full)	none
CC(=O)OC1C[C@@]2(C)C(c3ccoc3)C[C@H]3O[C@@]32[C@@]2(C)C(=O)C(O)=C3C(C)(C)C(=O)C=C[C@]3(C)C12 (stereo not given in full)	Tau fibril ThT 8.91µM, Tau fibril FP inconclusive
CC(=O)O[C@@H]1C[C@@]2(C)C(c3ccoc3)C[C@H]3O[C@]32[C@]2(C)C(=O)C(O)=C3C(C)(C)C(=O)C=C[C@]3(C)C12 (stereo not given in full)	Tau fibril ThT 25.1µM, Tau fibril FP inconclusive
O=c1[nH]c(=S)[nH]c(O)c1N=Nc1ccc2c(c1)OCCO2	Tau fibril ThT 2.24µM, Sfp PPTase inh inconclusive
